# Pf Dd2 inh – qHTS Primary assay for Inhibitors of Plasmodium falciparum Dd2 growth in vitro | P. falciparum Dd2 growth, SYBR Green, 72 h | Potency, µM (highest dose often 28.9 µM), inactives show at the top dose activity, negative = inhibition, hits mostly inhibitors | 120,000 tested, 4.3% active | AID 1347417, 2020; active means well fitted inhibition curve with a large enough effect;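 further: plate controls were DMSO vehicle for no effect and reference drug for full effect; nearly all actives have a fitted effect of over 65% in size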
#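 Infected erythrocytes (Dd2, 0.3% parasitemia, 2.5% hematocrit final) are added to compound in RPMI-1640/Albumax II medium, grown 72 h at 37C in low oxygen, then lysed with saponin/Triton-X containing SYBR Green and read by fluorescence.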
# Starred values were filed as active, the others as inactive; i = inactive; [ ] = another dose, or the depositor's remark. The sample as a whole holds a higher share of hits than the screen did. Potency means the concentration at half of the fitted maximal effect.
SMILES,Pf Dd2 inh
CCOC(=O)N1CCC(NC(=O)c2ccc3c(c2)N(Cc2cccc(C)c2)C(=O)c2ccccc2S3(=O)=O)CC1,11µM*
CCCCc1ccc(NC(=O)Cn2c(C)cc3nc4n(c(=O)c32)CCCCC4)cc1,-9%
O=C(c1ccccc1)N1CCC2(CC1)CC(N(Cc1ccc(F)cc1)C1CC1)CCO2 (centres undefined),7.9µM*
Cc1ccc(CNC(=O)c2ccc3nc(SCc4ccc(F)cc4)[nH]c3c2)cc1,i
Cc1ccc(-c2nnc(Nc3ccccc3)c3ccccc23)cc1S(=O)(=O)N1CCN(C)CC1,-11%
CNC(=O)[C@@H](c1ccccc1OC)N1CCC[C@H]1C(=O)NCC1CC1,-4%[44.1 µM]
CCOC(=O)C1CCN(c2cc3c(cc2NC(=O)c2ccc(OC)c(OC)c2)n(C)c(=O)n3C)CC1,8.9µM*
CNC(=O)c1ccc(CSc2nc3cccnc3n2Cc2cccc(F)c2)cc1,-21%
COc1ccc(C(=O)Nc2cnc(-c3ccc(Cl)cc3)nc2)cc1,i
COCCNC(=O)N1CCN(Cc2ccco2)CC(C(=O)O)C1 (centres undefined),8%
COc1ccc(C(=O)N2CCOCC3(CN(Cc4cccc(C#N)c4)C3)C2)cc1OC,i
Cc1cccc(C)c1CN1CC2(COCC1=O)CN(c1ccc(C(F)(F)F)cn1)C2,-1%[44.1 µM]
Cc1ccc(CN2CCCN(Cc3ccncc3)C(c3ccccc3)CC(=O)NCC2)o1 (centres undefined),1.8µM*
CC(C)(O)C#Cc1ccc(CN2CC[C@@H](c3ccc(F)cc3)[C@H](O)C2)s1,i
O=C(c1ccccn1)N1CCC2(CC1)CC(N(Cc1ccccc1)C1CC1)CCO2 (centres undefined),-6%
O=C1NCc2ccccc2CC12CCCN(CC1CC=CCC1)C2 (centres undefined),-11%
COc1ccc(Cl)cc1NC(=O)Cn1c(-c2ccccc2)nc(C)c(CCO)c1=O,i
O=C(c1ccccc1)N1CCC2(CC1)C(=NC1CCCCC1)NC(=O)N2c1cc(F)cc(F)c1,-9%
Cc1cccc(-c2nc3c(c(SCc4ccccc4Cl)n2)Cc2c(CO)cnc(C)c2O3)c1,1%
COc1cc(NC(=O)CSc2nc(-c3ccccc3)no2)cc(OC)c1,1.1µM*
Cc1cc(C)n(CCC(=O)N2C[C@@H](CO)[C@H](c3nc(C)no3)C2)n1,21%
CC1=C[C@@H](CC#N)[C@H](C(C)C)C[C@H]1CC(=O)N1CCN(c2cnccn2)CC1,7.1µM*
CCCS(=O)(=O)N1CCCC1C(=O)Nc1ccccc1-c1ccc(OC)cc1 (centres undefined),5%
Cc1ccc(NC(=O)CCC2CCN(C(=O)c3ccccc3)CC2)cc1F,i
O=C(NCc1nnc2ccc(-c3ccc(Cl)cc3)nn12)C1(c2ccccc2)CC1,-21%
SMILES,Pf Dd2 inh
C1CC2(CCN1)CC(OCC1CC1)CCO2 (centres undefined),25%
COc1cccc(N2CCN(S(=O)(=O)c3cc(-c4cc(C)no4)ccc3C)CC2)c1,i
O=C(Cn1cc(S(=O)(=O)c2ccc(F)cc2)c(=O)c2cc3c(cc21)OCO3)Nc1ccccc1,19%
Cc1nc(C(=O)N2CCC3(CCC(=O)N(CCc4cnc[nH]4)C3)CC2)cs1,29%
Cc1ccccc1-c1cc(O)c2c(c1)CN(C(=O)C1CCNCC1)CCO2,-25%
COc1cccc(CNC(=O)C2CN(c3cccc(Cl)c3)C(=O)N2)c1 (centres undefined),-3%
c1ccc(OCc2cc(CC3(NC4CCC4)COC3)no2)cc1,-18%[44.1 µM]
NC(=O)CCNC(=O)[C@@]1(O)C[C@@H](O)[C@H](O)[C@@H](NC(=O)c2ccc(F)c(Cl)c2)C1,18%[44.1 µM]
CC1=C[C@@H](CNC(=O)c2ccccc2)[C@H](C(C)C)C[C@H]1Cc1nc2ccc(C)cc2[nH]1,0%[44.1 µM]
O=C1[C@@H]2C[C@@H](CN2C(=O)C2CC2)Oc2ccccc2N1Cc1ccccc1,i
O=C(CC1CCCC1)N1CCC(Cc2nc(-c3ccc(F)cc3)no2)CC1,8%
O=C1NC2(CCN(C(=O)c3ccc(C(F)(F)F)cc3)CC2)COc2ccccc21,1.1µM*
COc1ccccc1CC(=O)NCCn1cccc1-c1nc(-c2ccccc2)no1,8.9µM*
COc1ccc(CN2CCn3c(nn(-c4ccc(F)cc4F)c3=O)C2)cc1,-1%
CCc1ccc(Nc2ncnc3c2cnn3-c2cc(Cl)ccc2C)cc1,10µM*
O[C@@H]1CN(Cc2ccc(-n3cccn3)cc2)CC[C@H]1c1ccc(F)cc1,3.5µM*
Cc1c(C)n(C)c2ccc(C(=O)NCCCN3CCCCC3)cc12,i
CC(=O)Nc1ccc(CN2CCCC3(Cc4ccccc4CNC3=O)C2)cc1 (centres undefined),-16%
CN1CCC(N(C)CC2CCCN(CCc3ccc(F)cc3)C2)CC1 (centres undefined),8.9µM*
COCC(=O)N[C@H]1CC[C@]2(C)CC[C@@H]([C@H](C)C(=O)N3CCOCC3)[C@H](O)[C@H]2[C@@H]1C,5%[44.1 µM]
Cc1ccc(Cn2c(CN3CCC(C(=O)NCCc4ccccc4)CC3)cc3ccccc32)cc1,7.9µM*
O=C(Nc1ccc(Cl)cc1)N1Cc2[nH]cnc2C[C@H]1c1nc(-c2ccc(F)c(Cl)c2)no1,i
CN(C)C(=O)c1ccc2c(c1)n(Cc1ccc(F)cc1)c(=O)c1ccnn12,10µM*
O=C(Nc1ccccc1)Nc1ccc(-c2nnc3n2CCCC3)cc1,31%
CC(C)c1nncn1C1CCN(S(=O)(=O)Cc2ccc(Cl)cc2)CC1,-26%
SMILES,Pf Dd2 inh
COc1coc(CN2CCCC(CCc3ccccc3F)C2)cc1=O (centres undefined),i
CCc1cnc(C)nc1N1CCC(Oc2ccc3ccccc3c2)(C(=O)O)CC1,-9%
CCOc1ccc(C(=O)N2C[C@@H](COC)[C@H](C(N)=O)C2)cc1,-1%
CS(=O)(=O)N1CCOc2ccc(CCC(=O)N3CCCCC3)cc2C1,i
CN1CCCCCCN(C(=O)Cc2cccnc2)[C@@H]2CCC[C@@H]2C1=O,11%
CN1CCN(c2nc3c(c(=O)[nH]2)CCN(Cc2cn(C)c4ccccc24)CC3)CC1,7%[5.79 µM]
COc1cccc(CCC(=O)N2CCCC(CO)(CC3CC3)C2)c1 (centres undefined),-5%
CCc1ccc(CN2CC(C(=O)NCc3ccncc3)C3(CCOCC3)C2)cc1 (centres undefined),-10%
O=C(C1CCN(C(=O)N2CC3CC(C2)[C@H]2CCCC(=O)N2C3)CC1)N1CCN(c2ccccn2)CC1 (some centres undefined),i
CC(C)(C)OC(=O)N1CCC(c2c(C(=O)N3CCN(c4ccccc4F)CC3)cnn2C(C)(C)C)CC1,10µM*
CN(C)C[C@@H]1CN(Cc2ccccc2)C[C@H]1NC(=O)C1(C)CCOCC1,-19%
Cc1cc(CN(C)Cc2cn(-c3cccc(F)c3)nc2-c2ccc(C)o2)n[nH]1,-2%
Cc1nc(C)c(C(=O)N2CCCC2c2nc(CCOCC3CC3)no2)s1 (centres undefined),-29%
Cn1cc(C(=O)N2CC(Oc3ccc(-c4nc(-c5ccccc5)no4)cc3)C2)cn1,25%[5.79 µM]
CCOC(=O)c1cnc2c(C)cccc2c1NCCc1ccc(OC)c(OC)c1,i
CCc1nc2c(c(-c3ccc(O)cc3)n1)CN(Cc1ccc(F)cc1)CC2,-7%

# Compound activity: PubChem BioAssay, National Center for Advancing Translational Sciences (NCATS)
